# Test results published in the supplement of paper PMC12350171.
# Where a name gives a salt, the structure may show the parent alone.
# System: Haemophilus parainfluenzae
# Assay: growth AUC normalised to DMSO control (fraction of control); higher = less growth inhibition, active = hit call of the paper
# Details: 20 µM;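 active = AUC significantly below DMSO controls by Student t-fit with adjusted P under 0.01; inactive = not significantly reduced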
# In short: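 Hemin and NAD were added to the medium for Haemophilus parainfluenzae. All pathogens, after two anaerobic passages, were inoculated at a starting OD578 of 0.01 into pre-reduced mGAM plates with 20 μM compound and 1% DMSO under breathable seals, and OD578 was read hourly for 24 h in three biological replicates. AUC of each growth curve was obtained with the trapezoidal rule up to the exponential-to-stationary transition and normalised to DMSO controls from the same plate.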
row,Compound,growth AUC normalised to DMSO control
1,CN(C)/N=N/c1[nH]cnc1C(N)=O [Dacarbazine],0.999 (inactive)
2,CC[N+](C)(C)c1cccc(O)c1 [Edrophonium chloride],0.936 (inactive)
3,CCCCN(CCCC)CCCOC(=O)c1ccc(N)cc1 [Butacaine],0.998 (inactive)
4,CO[C@@]1(NC(=O)Cc2cccs2)C(=O)N2C(C(=O)O)=C(COC(N)=O)CS[C@@H]21 [Cefoxitin sodium salt],0.0362 (active)
5,CN(C)CCN1C(=O)c2ccccc2N(C)c2ccccc21 [Dibenzepine hydrochloride],0.97 (inactive)
6,COc1cc(NC(C)CCCN)c2ncccc2c1 (stereo not drawn) [Primaquine diphosphate],1.08 (inactive)
7,Cc1cnc(C(=O)NCCc2ccc(S(=O)(=O)NC(=O)NC3CCCCC3)cc2)cn1 [Glipizide],0.995 (inactive)
8,CC(=O)Nc1c(I)c(C(=O)N[C@H]2C(O)O[C@H](CO)[C@@H](O)[C@@H]2O)c(I)c(N(C)C(C)=O)c1I (stereo partly drawn) [Metrizamide],0.984 (inactive)
9,CC(C)[N+](C)(CCOC(=O)C1c2ccccc2Oc2ccccc21)C(C)C [Propantheline bromide],0.988 (inactive)
10,Nc1ncnc2c1ncn2C1OC(COP(=O)(O)O)C(O)C1O (stereo not drawn) [Adenosine 5'-monophosphate monohydrate],0.982 (inactive)
11,CCCCCCCN(CC)CCCC(O)c1ccc(NS(C)(=O)=O)cc1 (stereo not drawn) [Ibutilide fumarate],0.938 (inactive)
12,NCc1ccc(S(N)(=O)=O)cc1 [Mafenide hydrochloride],1 (inactive)
13,CN1[C@@H]2CC[C@H]1C[C@@H](OC(c1ccccc1)c1ccccc1)C2 [Benztropine mesylate],1 (inactive)
14,O=C(O)CNC(=O)C(CS)Cc1ccccc1 (stereo not drawn) [Thiorphan],0.891 (inactive)
15,CC[C@H]1OC(=O)[C@H](C)[C@@H](O[C@H]2C[C@@](C)(OC)[C@@H](O)[C@H](C)O2)[C@H](C)[C@@H](O[C@@H]2O[C@H](C)C[C@H](N(C)C)[C@H]2O)[C@](C)(O)C[C@@H](C)C(=O)[C@H](C)[C@@H](O)[C@]1(C)O [Erythromycin],0.028 (active)
16,CC(=O)N[C@@H](CC(=O)O)C(=O)N[C@@H](CCC(=O)O)C(=O)O [Spaglumic acid],1.04 (inactive)
17,O=C(O)/C=C/c1ccc(Cn2ccnc2)cc1 [Ozagrel hydrochloride],1.03 (inactive)
18,COc1ccc(CN(CCN(C)C)c2ccccn2)cc1 [Pyrilamine maleate],0.99 (inactive)
19,CC(C(O)c1ccc(O)cc1)N1CCC(Cc2ccccc2)CC1 (stereo not drawn) [Ifenprodil tartrate],1.01 (inactive)

row,Compound,growth AUC normalised to DMSO control
1,CC(C)(Oc1ccc(CCNC(=O)c2ccc(Cl)cc2)cc1)C(=O)O [Bezafibrate],0.984 (inactive)
2,CN(CCCCCCCCCCN(C)C(=O)Oc1cccc([N+](C)(C)C)c1)C(=O)Oc1cccc([N+](C)(C)C)c1 [Demecarium bromide],0.923 (inactive)
3,COc1cc2nc(N(C)CCCNC(=O)C3CCCO3)nc(N)c2cc1OC (stereo not drawn) [Alfuzosin hydrochloride],1.03 (inactive)
4,CC(C(=O)O)c1ccc2c(c1)Cc1cccnc1O2 (stereo not drawn) [Pranoprofen],0.985 (inactive)
5,CNCCCN1c2ccccc2CCc2ccccc21 [Desipramine hydrochloride],0.979 (inactive)
6,CC[N+](CC)(CC)CCOc1cccc(OCC[N+](CC)(CC)CC)c1OCC[N+](CC)(CC)CC [Gallamine triethiodide],1.09 (inactive)
7,OC(Cn1cncn1)(Cn1cncn1)c1ccc(F)cc1F [Fluconazole],1.07 (inactive)
8,CN1C(=O)CC(c2ccccc2)C1=O (stereo not drawn) [Phensuximide],1.01 (inactive)
9,C[C@H](CCC(=O)O)[C@H]1CC[C@H]2[C@@H]3C(=O)C[C@@H]4CC(=O)CC[C@]4(C)[C@H]3CC(=O)[C@]12C [Dehydrocholic acid],0.972 (inactive)
10,N=C(N)NC(=O)c1nc(Cl)c(N)nc1N [Amiloride hydrochloride dihydrate],1.03 (inactive)
11,CCOc1ccccc1OC(c1ccccc1)C1CNCCO1 (stereo not drawn) [Reboxetine mesylate],1.01 (inactive)
12,O=C(O)c1cccnc1 [Niacin],1.07 (inactive)
13,O=C(O[C@@H]1C[C@@H]2C[C@H]3C[C@H](C1)N2CC3=O)c1c[nH]c2ccccc12 [Dolasetron mesilate],1.06 (inactive)
14,CC1CS(=O)(=O)CCN1/N=C/c1ccc([N+](=O)[O-])o1 (stereo not drawn) [Nifurtimox],0.596 (active)
15,O=C1c2ccccc2C(=O)C1c1ccccc1 [Phenindione],0.973 (inactive)
16,COCCOC(=O)C1=C(C)NC(C)=C(C(=O)OC(C)C)C1c1cccc([N+](=O)[O-])c1 (stereo not drawn) [Nimodipine],0.959 (inactive)
17,CC(=O)Nc1ccc(O)cc1 [Acetaminophen],0.952 (inactive)
18,COc1ccc(C(=O)c2ccccc2)c(O)c1 [Oxybenzone],1.06 (inactive)
19,Nc1nc(Cl)nc2c1ncn2[C@H]1C[C@H](O)[C@@H](CO)O1 [Cladribine],1.01 (inactive)
